The full data set covers some 21,000 targets. This sample favours those with the largest changes.
Compound: CC1Cc2ccccc2N1C(=O)C1CCCN(C1)C(=O)CCl (mixture of isomers) [TRIM25 ligand 11 (diastereomer mixture)]
Test: probe-labelled cysteine peptide fold change vs DMSO (competition) (log2 fold change); higher = less target engagement (more negative = stronger competition)
Conditions: THP-1, incubation time: 4 h
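Further: competitive chemoproteomic profiling in live THP-1 cells with an iodoacetamide desthiobiotin (IA-DTB) probe, comparing probe-labelled peptide intensities in compound-treated cells against DMSO-treated controls.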

UniProt Q15438, sequence (Q15438 whole entry, looked up): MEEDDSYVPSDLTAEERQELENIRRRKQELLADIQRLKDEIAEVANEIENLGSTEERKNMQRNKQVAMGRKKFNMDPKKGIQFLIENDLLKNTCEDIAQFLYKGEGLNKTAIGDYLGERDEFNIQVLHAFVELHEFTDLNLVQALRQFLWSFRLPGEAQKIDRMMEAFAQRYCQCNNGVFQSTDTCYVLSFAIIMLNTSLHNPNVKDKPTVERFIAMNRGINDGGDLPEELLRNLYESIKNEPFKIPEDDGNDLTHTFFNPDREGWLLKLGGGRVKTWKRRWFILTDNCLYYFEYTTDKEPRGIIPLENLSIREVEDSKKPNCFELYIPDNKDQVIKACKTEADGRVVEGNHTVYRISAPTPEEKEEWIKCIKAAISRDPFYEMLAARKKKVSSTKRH
UniProt Q9BTC0, sequence (Q9BTC0 whole entry, looked up): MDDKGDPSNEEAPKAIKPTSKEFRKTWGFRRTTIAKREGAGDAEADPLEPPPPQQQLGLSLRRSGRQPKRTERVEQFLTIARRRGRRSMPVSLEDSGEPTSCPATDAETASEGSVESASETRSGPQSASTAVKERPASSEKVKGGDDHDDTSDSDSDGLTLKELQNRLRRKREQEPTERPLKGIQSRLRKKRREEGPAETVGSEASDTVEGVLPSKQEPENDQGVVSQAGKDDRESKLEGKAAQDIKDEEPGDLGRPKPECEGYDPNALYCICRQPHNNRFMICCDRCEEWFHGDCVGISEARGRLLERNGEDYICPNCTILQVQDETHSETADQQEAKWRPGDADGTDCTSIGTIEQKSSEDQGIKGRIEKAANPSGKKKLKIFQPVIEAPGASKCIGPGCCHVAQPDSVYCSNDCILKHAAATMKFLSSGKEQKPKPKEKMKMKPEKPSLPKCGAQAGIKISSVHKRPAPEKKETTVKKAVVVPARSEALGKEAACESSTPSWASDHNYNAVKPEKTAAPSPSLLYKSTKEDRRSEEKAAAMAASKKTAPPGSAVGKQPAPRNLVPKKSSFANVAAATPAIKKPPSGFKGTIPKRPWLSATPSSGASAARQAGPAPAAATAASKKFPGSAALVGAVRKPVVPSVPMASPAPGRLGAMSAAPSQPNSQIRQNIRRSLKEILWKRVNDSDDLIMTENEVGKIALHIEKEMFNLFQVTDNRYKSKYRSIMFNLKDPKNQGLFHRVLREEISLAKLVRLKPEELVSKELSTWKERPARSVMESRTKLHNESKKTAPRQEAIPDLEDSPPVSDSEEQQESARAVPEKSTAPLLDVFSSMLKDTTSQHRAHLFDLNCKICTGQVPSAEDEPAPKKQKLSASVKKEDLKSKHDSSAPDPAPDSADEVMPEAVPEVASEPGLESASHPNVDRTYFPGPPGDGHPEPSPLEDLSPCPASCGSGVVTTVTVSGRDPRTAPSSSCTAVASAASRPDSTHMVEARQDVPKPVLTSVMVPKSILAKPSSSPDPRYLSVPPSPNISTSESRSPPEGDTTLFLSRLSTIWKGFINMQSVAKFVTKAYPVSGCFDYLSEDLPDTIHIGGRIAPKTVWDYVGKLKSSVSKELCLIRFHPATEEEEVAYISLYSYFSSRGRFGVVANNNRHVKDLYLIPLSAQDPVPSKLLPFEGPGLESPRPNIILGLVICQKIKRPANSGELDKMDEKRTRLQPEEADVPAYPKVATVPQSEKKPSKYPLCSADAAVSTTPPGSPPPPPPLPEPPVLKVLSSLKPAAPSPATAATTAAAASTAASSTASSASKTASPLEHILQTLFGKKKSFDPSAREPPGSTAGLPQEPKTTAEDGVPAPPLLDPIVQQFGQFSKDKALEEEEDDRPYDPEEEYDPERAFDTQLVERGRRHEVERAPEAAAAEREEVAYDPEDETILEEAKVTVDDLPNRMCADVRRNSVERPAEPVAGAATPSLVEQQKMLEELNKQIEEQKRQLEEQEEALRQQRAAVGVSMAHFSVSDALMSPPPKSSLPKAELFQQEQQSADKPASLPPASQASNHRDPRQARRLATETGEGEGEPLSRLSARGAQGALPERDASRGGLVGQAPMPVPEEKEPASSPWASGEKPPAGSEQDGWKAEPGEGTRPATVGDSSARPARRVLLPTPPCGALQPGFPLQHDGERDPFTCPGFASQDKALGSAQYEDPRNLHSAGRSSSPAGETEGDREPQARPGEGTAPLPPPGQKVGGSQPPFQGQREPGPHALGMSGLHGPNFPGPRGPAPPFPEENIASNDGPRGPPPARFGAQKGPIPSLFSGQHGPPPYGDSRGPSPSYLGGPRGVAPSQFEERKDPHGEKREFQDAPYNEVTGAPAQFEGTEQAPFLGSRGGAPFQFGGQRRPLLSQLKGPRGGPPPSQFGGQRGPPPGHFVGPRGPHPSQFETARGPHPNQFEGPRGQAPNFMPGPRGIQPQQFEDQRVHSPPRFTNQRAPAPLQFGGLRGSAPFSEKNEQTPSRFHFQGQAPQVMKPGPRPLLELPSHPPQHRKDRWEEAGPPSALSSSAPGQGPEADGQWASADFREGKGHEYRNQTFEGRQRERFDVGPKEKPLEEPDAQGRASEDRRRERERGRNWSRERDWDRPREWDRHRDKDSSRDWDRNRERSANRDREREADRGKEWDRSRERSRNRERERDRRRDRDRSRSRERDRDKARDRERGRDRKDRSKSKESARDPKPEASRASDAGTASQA
UniProt Q86XP3, sequence (Q86XP3 whole entry, looked up): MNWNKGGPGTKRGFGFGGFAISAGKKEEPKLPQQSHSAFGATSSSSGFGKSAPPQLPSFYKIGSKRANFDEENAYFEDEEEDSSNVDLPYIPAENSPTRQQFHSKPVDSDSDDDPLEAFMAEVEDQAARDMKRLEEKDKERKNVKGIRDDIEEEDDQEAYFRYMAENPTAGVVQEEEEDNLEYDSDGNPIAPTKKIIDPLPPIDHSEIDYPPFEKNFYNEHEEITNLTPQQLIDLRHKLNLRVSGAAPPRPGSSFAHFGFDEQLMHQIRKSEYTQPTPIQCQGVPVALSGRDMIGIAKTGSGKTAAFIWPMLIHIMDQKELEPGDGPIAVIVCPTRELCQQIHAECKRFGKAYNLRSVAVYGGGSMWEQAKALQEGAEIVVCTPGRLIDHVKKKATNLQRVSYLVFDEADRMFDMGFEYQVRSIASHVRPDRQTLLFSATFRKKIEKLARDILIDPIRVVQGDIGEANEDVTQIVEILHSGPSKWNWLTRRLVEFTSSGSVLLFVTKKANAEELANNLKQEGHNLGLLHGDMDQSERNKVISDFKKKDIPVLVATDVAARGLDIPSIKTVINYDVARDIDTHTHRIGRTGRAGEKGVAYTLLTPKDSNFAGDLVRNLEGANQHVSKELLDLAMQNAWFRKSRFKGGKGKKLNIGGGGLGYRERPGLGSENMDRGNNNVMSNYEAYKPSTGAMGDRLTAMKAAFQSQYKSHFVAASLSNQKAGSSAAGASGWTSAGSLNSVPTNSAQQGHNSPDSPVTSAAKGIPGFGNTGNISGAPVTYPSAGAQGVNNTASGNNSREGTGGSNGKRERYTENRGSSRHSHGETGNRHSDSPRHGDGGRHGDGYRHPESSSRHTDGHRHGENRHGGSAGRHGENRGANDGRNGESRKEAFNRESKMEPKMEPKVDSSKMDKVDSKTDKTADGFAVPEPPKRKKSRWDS
UniProt Q8IY37, sequence (Q8IY37 whole entry, looked up): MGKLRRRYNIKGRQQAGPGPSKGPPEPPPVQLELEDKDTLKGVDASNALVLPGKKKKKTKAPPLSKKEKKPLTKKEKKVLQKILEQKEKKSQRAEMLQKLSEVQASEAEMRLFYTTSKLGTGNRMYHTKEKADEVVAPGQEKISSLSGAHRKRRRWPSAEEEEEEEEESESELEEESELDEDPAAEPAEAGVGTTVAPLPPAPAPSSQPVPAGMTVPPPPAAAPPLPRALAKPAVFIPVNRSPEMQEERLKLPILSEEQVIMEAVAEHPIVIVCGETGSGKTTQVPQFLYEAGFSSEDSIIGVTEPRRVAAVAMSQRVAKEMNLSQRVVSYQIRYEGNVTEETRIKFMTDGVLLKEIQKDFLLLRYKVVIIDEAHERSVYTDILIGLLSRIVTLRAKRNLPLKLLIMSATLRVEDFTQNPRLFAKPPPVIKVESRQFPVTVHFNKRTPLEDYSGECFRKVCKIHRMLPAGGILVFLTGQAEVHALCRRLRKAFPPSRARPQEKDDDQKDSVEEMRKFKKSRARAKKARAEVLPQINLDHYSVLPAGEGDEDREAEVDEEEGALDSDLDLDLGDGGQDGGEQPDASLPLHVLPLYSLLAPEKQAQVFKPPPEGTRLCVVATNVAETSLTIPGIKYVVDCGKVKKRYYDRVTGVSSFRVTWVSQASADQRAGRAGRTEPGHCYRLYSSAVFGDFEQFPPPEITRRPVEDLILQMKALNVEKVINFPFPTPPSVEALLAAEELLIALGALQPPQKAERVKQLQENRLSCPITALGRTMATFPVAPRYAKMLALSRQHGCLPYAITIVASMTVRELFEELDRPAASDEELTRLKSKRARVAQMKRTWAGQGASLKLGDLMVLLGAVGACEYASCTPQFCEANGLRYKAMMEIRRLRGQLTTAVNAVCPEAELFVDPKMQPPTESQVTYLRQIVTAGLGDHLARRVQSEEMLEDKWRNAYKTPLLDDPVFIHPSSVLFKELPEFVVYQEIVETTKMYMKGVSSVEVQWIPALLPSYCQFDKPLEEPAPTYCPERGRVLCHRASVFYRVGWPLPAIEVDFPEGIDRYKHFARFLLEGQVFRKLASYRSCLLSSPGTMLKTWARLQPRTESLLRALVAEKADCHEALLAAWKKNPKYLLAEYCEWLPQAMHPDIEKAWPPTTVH

Row | Target | probe-labelled cysteine peptide fold change (10 µM) | probe-labelled cysteine peptide fold change (50 µM)
1 | CRYBG1_Q9Y4K1_1404_ISSVQPICLDSFTGPR (UniProt Q9Y4K1) | 0.199 | -0.0158
2 | DUS3L_Q96G46_396_TVEVDFVDINVGCPIDLVYKK (UniProt Q96G46) | -0.169 | -0.11
3 | DDX24_Q9GZR7_599_SLVFANSISCIK (UniProt Q9GZR7) | 0.479 | 0.567
4 | DOK3_Q7L591_133_LADCVSVLPADGESCPR (UniProt Q7L591) | 0.0537 | 0.00634
5 | DHX37_Q8IY37_486_MLPAGGILVFLTGQAEVHALCR (UniProt Q8IY37) | 0.281 | 0.563
6 | DIDO1_Q9BTC0_1449_MCADVR (UniProt Q9BTC0) | -0.0543 | -0.242
7 | DUS3L_Q96G46_358_RHQCEDIFGVQLEGAFPDTMTK (UniProt Q96G46) | 0.0341 | 0.0134
8 | CYTH1_Q15438_323_EVEDSKKPNCFELYIPDNK (UniProt Q15438) | -0.213 | -0.14
9 | DCTN4_Q9UJW0_280_CEHNLSKPEFNPTSIK (UniProt Q9UJW0) | 0.246 | 0.175
10 | DDX59_Q5T1V6_208_QQLGILVQGQEVTRPIIDFEHCSLPEVLNHNLKK (UniProt Q5T1V6) | -0.239 | -0.182
11 | CORO1C_Q9ULV4_39_VTWDSSFCAVNPR (UniProt Q9ULV4) | 0.0602 | -0.0375
12 | CRYBG1_Q9Y4K1_581+609_EVQLPTCHSNEPEVVSVASCAPPQEEVLGNEHSHCTAELAAK (UniProt Q9Y4K1) | 0.00451 | -0.813
13 | DDX42_Q86XP3_333_ELEPGDGPIAVIVCPTR (UniProt Q86XP3) | 0.0933 | 0.0408
